# Measurements taken from PubChem BioAssay.
# Active and inactive are the calls of the source.
# Assays:
# [1] = system: Plasmodium falciparum Sir2 (PF13_0152, Sir2A); test: Plasmodium falciparum Sir2A binding compounds – biochemical, small-molecule microarray, 635 nm fluorescence, primary screen (AID 1098); conditions: fluorescence 635 nm, higher = more signal;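 further: score merges spot fluorescence intensity with its signal-to-noise ratio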
# [2] = probe aDKK1 binding to arrayed compounds – biochemical, biotinylated probe, 635/667 nm fluorescence, primary screen (AID 1099); conditions: small-molecule microarray, higher = more signal;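 further: score merges 667nm spot fluorescence with signal to noise across triplicate slides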
# [3] = probe aCHRDL2 binding to arrayed compounds – biochemical, biotinylated probe, 635/667 nm fluorescence, primary screen (AID 1100); conditions: small-molecule microarray, higher = more signal
# [4] = change in splice reporter luminescence, either direction, cell-based, HEK293, spliceosome inhibition project, primary screen (AID 1101); conditions: HEK293 splicing luciferase reporter, 24 h, higher = more signal, called active from +8 up or from −8 down;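 further: HEK293 cells carrying a splicing-competent luciferase reporter gene; test concentration not given here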
# [5] = biological target: Fibroblast growth factor 10 (Homo sapiens) (UniProt O15520); test: compounds binding fibroblast growth factor 10 – biochemical, small-molecule microarray, 635 nm fluorescence, primary screen (AID 1102); conditions: FGF10 binding, fluorescence 635 nm, higher = more signal
# [6] = system: glycogen synthase kinase-3 (GSK3A per assay name; protocol says GSK3B); test: compounds binding glycogen synthase kinase-3 – biochemical, small-molecule microarray, 635 nm fluorescence, GSK3A, primary screen (AID 1103); conditions: fluorescence 635 nm, higher = more signal; further: the record names both GSK3A and GSK3B
# [7] = biological target: Epidermal growth factor receptor (Homo sapiens) (UniProt P00533); test: compounds binding epidermal growth factor receptor – biochemical, small-molecule microarray, 635 nm fluorescence, primary screen (AID 1104); conditions: EGFR binding, higher = more signal;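 further: score merges 667 nm emission intensity with spot signal to noise over triplicate slides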
# [8] = biological target: Follistatin-related protein 3 (Homo sapiens) (UniProt O95633); test: compounds binding follistatin-related protein 3 – biochemical, small-molecule microarray, 635 nm fluorescence, primary screen (AID 1105); conditions: FSTL3 binding, higher = more signal;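 further: score merges emission near 667 nm and signal to noise per printed spot across three slides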
# [9] = biological target: Dickkopf-related protein 1 (Homo sapiens) (UniProt O94907); test: small molecules binding DKK1 protein – biochemical, small-molecule microarray, 635 nm fluorescence scan, primary screen (AID 1106); conditions: higher = more signal;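 further: score merges emission near 667 nm with signal to noise over three replicate slides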
# [10] = system: Inhibin beta A chain (activin A); test: small molecules binding activin A – biochemical, small-molecule microarray, 635 nm fluorescence scan, primary screen (AID 1107); conditions: INHBA, higher = more signal;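 further: mouse activin A protein probed at 4.33 µg/mL on printed slides; score merges bound-protein fluorescence near 667 nm with spot signal-to-noise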
# [11] = system: Human papillomavirus type 1a protein E7 (residues 44-93); test: small molecules binding HPV E7 44-93 – biochemical, small-molecule microarray, residues 44-93, 635 nm fluorescence, primary screen (AID 1108); conditions: fluorescence 635 nm, higher = more signal;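 further: E7 fragment applied at 1 µg/mL in TBST for 1 h at 4 C; score combines spot fluorescence with its signal to noise ratio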
# [12] = hepatitis C replication reporter changes, two-sided – Huh7 cells, luciferase reporter, HCV replication inhibitor project, primary screen (AID 1109); conditions: Huh7 HCV replicon luciferase reporter, 48 h; higher = more signal;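 further: huh7 hepatoma cells harbouring a luciferase neomycin HCV replicon reporter; luciferase luminescence as measure of HCV replicon replication; test concentration not given here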
# [13] = biological target: Left-right determination factor 2 (Homo sapiens) (UniProt O00292); test: small molecules binding LEFTY2 protein – biochemical, small-molecule microarray, 635 nm fluorescence scan, primary screen (AID 1110); conditions: higher = more signal
# [14] = biological target: Calmodulin-1 (Homo sapiens) (UniProt P0DP23); test: small molecules binding calmodulin-1 with EGTA – biochemical, small-molecule microarray, Cy5-labelled CALM1, profiling panel (AID 1111); conditions: Cy5-CALM1 binding fluorescence, higher = more signal;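 further: labelled calmodulin applied in Tris saline Tween buffer holding calcium plus EGTA and DTT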
# [15] = biological target: Calmodulin-1 (Homo sapiens) (UniProt P0DP23); test: small molecules binding Ca-loaded calmodulin-1 – biochemical, small-molecule microarray, Cy5-labelled CALM1, plus calcium, artefact control for SMM control-protein annotation, profiling panel (AID 1112); conditions: Cy5-CALM1 binding fluorescence, higher = more signal;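 further: score merges spot fluorescence with signal to noise from triplicate slides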
# [16] = probe aWnt5a binding to arrayed compounds – biochemical, biotinylated probe, 635/667 nm fluorescence, primary screen (AID 1113); conditions: small-molecule microarray, higher = more signal;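 further: score merges 667 nm fluorescence intensity with signal-to-noise per printed feature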
# [17] = probe aShh binding to arrayed compounds – biochemical, biotinylated probe, 635/667 nm fluorescence, primary screen (AID 1114); conditions: small-molecule microarray, higher = more signal;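 further: probe is biotin-labelled aShh protein from a stem cell growth factor screen; measures binding of labelled protein to compounds printed on the slide; score merges feature fluorescence at 667 nm with signal-to-noise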
# [18] = probe aNog binding to arrayed compounds – biochemical, biotinylated probe, 635/667 nm fluorescence, primary screen (AID 1115); conditions: small-molecule microarray, higher = more signal;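 further: probe is biotinylated aNog protein used at 0.15 µg/mL for 1 h at 4 C; z-score combines 667 nm fluorescence of each spot with its signal to noise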
# [19] = biological target: Torsin-1A-interacting protein 1 (Homo sapiens) (UniProt Q5JTV8); test: compound microarray binding of lysate hLAP1 – cell lysate, small-molecule microarray, COS7 lysate, 635/667 nm fluorescence, primary screen (AID 1116); conditions: 635 nm fluorescence, higher = more signal
# [20] = biological target: Alpha-bungarotoxin (Bungarus multicinctus) (UniProt P60615); test: compounds binding labelled alpha-BTX control protein – biochemical, small-molecule microarray, Alexa647 label, 635/667 nm fluorescence, artefact control for SMM control protein annotation, profiling panel (AID 1117); conditions: alpha-BTX-A647 binding fluorescence, higher = more signal
# Sequence of Alpha-bungarotoxin (Bungarus multicinctus) (P60615 whole entry, looked up): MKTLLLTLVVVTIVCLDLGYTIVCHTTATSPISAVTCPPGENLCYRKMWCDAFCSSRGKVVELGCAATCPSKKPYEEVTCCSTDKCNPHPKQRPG
# Sequence of Fibroblast growth factor 10 (Homo sapiens) (O15520 whole entry, looked up): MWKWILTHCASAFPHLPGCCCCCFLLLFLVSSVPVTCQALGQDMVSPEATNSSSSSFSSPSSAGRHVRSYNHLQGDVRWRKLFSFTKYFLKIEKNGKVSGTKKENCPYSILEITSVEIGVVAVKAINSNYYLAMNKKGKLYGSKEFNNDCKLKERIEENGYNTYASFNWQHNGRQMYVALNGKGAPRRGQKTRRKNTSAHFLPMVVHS
# Sequence of Epidermal growth factor receptor (Homo sapiens) (P00533 whole entry, looked up): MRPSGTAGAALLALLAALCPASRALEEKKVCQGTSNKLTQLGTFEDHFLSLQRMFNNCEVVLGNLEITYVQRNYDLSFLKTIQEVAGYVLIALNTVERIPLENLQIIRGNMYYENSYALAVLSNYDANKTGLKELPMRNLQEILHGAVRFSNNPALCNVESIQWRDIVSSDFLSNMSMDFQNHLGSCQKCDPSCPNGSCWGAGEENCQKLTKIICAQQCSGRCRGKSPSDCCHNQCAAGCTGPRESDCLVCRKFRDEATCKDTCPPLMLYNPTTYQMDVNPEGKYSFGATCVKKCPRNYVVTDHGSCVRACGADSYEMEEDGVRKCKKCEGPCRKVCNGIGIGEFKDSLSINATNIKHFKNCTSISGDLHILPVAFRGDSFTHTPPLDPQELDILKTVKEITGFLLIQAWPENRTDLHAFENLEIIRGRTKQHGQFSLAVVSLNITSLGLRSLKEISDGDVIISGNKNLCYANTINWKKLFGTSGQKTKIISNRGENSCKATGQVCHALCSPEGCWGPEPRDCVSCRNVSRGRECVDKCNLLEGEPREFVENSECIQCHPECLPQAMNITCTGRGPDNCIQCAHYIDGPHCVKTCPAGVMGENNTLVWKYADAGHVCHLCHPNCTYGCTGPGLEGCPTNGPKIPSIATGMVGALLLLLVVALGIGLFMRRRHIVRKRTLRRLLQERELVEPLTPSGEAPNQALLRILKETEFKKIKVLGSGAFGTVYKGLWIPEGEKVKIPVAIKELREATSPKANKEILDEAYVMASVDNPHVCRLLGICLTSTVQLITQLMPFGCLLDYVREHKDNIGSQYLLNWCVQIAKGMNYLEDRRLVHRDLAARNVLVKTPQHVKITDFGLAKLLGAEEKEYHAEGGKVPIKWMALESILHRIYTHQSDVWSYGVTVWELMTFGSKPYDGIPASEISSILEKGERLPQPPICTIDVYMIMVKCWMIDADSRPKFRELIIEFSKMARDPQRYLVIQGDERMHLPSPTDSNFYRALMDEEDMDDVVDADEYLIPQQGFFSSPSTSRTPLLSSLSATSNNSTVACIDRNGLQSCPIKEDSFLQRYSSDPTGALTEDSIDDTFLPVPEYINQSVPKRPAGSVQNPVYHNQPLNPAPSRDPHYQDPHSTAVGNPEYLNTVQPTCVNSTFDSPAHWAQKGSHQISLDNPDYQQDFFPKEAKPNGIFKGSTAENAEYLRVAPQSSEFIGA
# Sequence of Follistatin-related protein 3 (Homo sapiens) (O95633 whole entry, looked up): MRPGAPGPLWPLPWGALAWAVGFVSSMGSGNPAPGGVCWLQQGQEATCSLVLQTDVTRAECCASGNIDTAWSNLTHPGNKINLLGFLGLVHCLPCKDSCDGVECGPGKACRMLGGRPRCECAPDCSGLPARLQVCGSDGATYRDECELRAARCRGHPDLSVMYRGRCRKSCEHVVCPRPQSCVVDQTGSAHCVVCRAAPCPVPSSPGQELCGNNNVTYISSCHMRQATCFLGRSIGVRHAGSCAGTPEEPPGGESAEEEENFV
# Sequence of Torsin-1A-interacting protein 1 (Homo sapiens) (Q5JTV8 whole entry, looked up): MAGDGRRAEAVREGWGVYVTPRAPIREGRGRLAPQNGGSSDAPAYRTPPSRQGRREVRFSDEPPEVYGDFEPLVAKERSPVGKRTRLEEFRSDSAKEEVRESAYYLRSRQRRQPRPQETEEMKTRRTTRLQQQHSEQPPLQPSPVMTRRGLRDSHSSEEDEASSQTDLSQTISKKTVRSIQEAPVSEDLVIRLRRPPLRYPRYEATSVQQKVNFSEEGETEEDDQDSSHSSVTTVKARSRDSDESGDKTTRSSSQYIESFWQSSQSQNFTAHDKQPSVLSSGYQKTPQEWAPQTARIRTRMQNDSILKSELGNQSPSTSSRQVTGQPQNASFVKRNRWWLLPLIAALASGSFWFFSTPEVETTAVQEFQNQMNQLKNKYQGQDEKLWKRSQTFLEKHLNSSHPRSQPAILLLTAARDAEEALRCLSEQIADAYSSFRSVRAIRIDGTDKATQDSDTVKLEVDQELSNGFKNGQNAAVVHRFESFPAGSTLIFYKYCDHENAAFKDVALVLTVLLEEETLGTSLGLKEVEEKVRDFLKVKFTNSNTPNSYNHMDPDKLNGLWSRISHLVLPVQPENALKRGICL
# Sequence of Left-right determination factor 2 (Homo sapiens) (O00292 whole entry, looked up): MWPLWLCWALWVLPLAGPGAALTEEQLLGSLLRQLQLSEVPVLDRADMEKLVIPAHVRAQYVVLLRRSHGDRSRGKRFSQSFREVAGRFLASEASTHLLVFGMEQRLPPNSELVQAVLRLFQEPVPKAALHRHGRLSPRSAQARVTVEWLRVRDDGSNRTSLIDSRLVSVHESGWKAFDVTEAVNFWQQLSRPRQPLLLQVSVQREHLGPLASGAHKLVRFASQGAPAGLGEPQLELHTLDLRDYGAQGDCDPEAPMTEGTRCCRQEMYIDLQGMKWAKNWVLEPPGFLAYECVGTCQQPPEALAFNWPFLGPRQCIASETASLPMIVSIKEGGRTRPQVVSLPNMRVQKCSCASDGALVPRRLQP
# Sequence of Dickkopf-related protein 1 (Homo sapiens) (O94907 whole entry, looked up): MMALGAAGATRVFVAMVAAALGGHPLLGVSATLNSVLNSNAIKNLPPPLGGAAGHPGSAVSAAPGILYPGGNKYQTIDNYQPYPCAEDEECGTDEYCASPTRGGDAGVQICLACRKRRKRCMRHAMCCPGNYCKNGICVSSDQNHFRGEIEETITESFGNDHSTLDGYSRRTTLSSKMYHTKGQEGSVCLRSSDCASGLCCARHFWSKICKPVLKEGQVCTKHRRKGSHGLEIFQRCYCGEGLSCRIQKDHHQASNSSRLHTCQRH
Compound,composite z-score [1],composite z-score [2],composite z-score [3],z-score [4],composite z-score [5],composite z-score [6],composite z-score [7],composite z-score [8],composite z-score [9],composite z-score [10],composite z-score [11],z-score [12],composite z-score [13],composite z-score [14],composite z-score [15],composite z-score [16],composite z-score [17],composite z-score [18],composite z-score [19],composite z-score [20]
COc1ccc([Si](C)(C)[C@H]2[C@H](CCO)O[C@@]3(C(=O)N(Cc4cccc(N5C(=O)c6cccc7cccc5c67)c4)c4ccccc43)[C@@H]2C)cc1,1.25,-0.207,0.442,-1.27 (inactive),0.668,0.149,-0.437,0.277,-0.701,-0.345,1.06,-4.97,-0.652,1.04,0.591,0.0618,0.0121,0.741,0.116,0.621
CCCCCCC#C[Si](O[C@H](c1ccccc1)c1cn([C@H](C)c2ccccc2)nn1)(C(C)C)C(C)C,0.693,-0.167,-0.365,-0.209 (inactive),0.547,0.565,0.483,0.841,1.25,0.327,0.444,-1.57,0.434,-0.193,-0.455,0.0317,-0.138,-0.139,-0.0802,-0.0777
CN(C)CCCN1C(=O)[C@@]2(c3ccc([N+](=O)[O-])cc3)CC(=O)N(C3CCCCC3)[C@@H]2c2ccc(CO)cc21,-0.34,-0.0972,0.196,-0.447 (inactive),0.835,-0.808,0.108,-0.0207,-0.162,0.731,-0.274,-0.493,0.0478,-0.126,-0.361,-0.104,-0.304,-0.118,-1.4,0.25
CO[C@H]1O[C@H](CO)[C@@H](OC(=O)Nc2ccc(C(F)(F)F)cc2)[C@H](OC(=O)Nc2ccccc2)[C@@H]1OC(=O)Nc1ccccc1,1.02,-0.442,0.144,-0.577 (inactive),1.07,1.23,0.74,0.743,0.295,0.378,1.34,0.0041,0.003,1.08,-0.778,0.0887,-0.102,-0.305,1.01,0.462
CCCC[C@@H]1C[C@H]1[C@@H](NC(=O)c1ccco1)c1ccccc1,-1.69,-0.145,1.01,0.00344 (inactive),-1.01,-1.31,-2.01,-1.63,-2.05,0.735,-1.35,-2.26,-2.75,-0.352,0.479,-0.258,0.108,-0.218,-1.63,-0.703
Cc1ccccc1/C=C/C=O,0.939,-0.275,0.297,-0.0672 (inactive),-0.435,-1.09,-0.813,-0.303,-0.243,0.612,-1.54,0.19,-0.615,-0.559,-0.161,-0.172,-0.154,-0.41,-0.23,-0.465
O=C1C2C=CC(C(O)c3cccc4ccccc34)N(n3cnnc3)C2C(=O)N1Cc1ccccc1 (stereo not given),0.161,1.72,0.8,0.228 (inactive),0.975,-0.181,0.402,0.529,-0.13,0.668,0.0125,-1.16,0.102,0.197,-0.151,1.06,-0.309,2.2,0.67,0.274
C=CCOC(=O)[C@@H]1[C@H]2C(=O)O[C@H](c3ccccc3)[C@H](c3ccccc3)N2[C@H](c2ccc(OCCOC(=O)[C@H]3C[C@H]4C(=O)N[C@@H](CCCC[N+](C)(C)C)C(=O)N4[C@H]3c3cccc(OCCO)c3)cc2)[C@@]12C(=O)Nc1ccc(I)cc12,1.53,0.135,-0.0036,-0.241 (inactive),1.21,1.29,1.32,1.43,1.7,0.538,1.14,-1.29,1.08,0.38,-0.0134,-0.091,-0.153,-0.033,0.896,0.642
C=CCNC(=O)[C@@H]1[C@H]2C(=O)O[C@H](c3ccccc3)[C@H](c3ccccc3)N2[C@H](c2ccccc2OCCO)[C@@]12C(=O)N(C(=O)OCCOC)c1ccc(C#CCC(C(=O)OC)C(=O)OC)cc12,1.89,2,1.09,-0.235 (inactive),1.43,1.31,1.25,1.5,1.34,1.33,1.12,-2.59,1.47,2.23,1.01,0.826,2.18,2.79,2.74,3.06
COC(=O)c1c2oc(c1C(=O)OC)C(=O)N[C@H](Cc1ccccc1)Cn1nncc1C1(CCCCC1)NC(=O)N[C@H](CO)CC2,0.0465,0.026,-0.485,-1.46 (inactive),0.0778,0.129,0.0246,0.402,0.452,0.006,0.613,-0.398,0.0801,-0.16,-0.661,-0.0179,-0.138,-0.308,-0.208,-0.181
CO[C@H]1O[C@H](CO)[C@@H](OC(=O)Nc2cccc(F)c2)[C@H](OC(=O)Nc2ccccc2-c2ccccc2)[C@@H]1OC(=O)Nc1ccccc1-c1ccccc1,1.13,0.568,0.74,1.54 (inactive),1.17,0.673,0.407,1.11,0.198,0.434,1.16,-3.61,0.343,1.95,0.283,0.0825,0.0684,-0.268,1.47,1.96
